Compound activity deposited in PubChem by several laboratories.
Measles CPE = protection of cells from measles virus | Measles virus-infected cells, CPE protection, absorbance | 140,000 compounds, 1.5% hits | protection (pct of control), % at 4 µM; in the data active means protection mostly above about 24%, no sharp cut-off; inactive means mostly below about 26%
CYP2C19 inhib = inhibitors of human CYP2C19; P33261; CYP2C19 Supersomes, luciferin-H EGE luminescence, 30 min; inhibition, % at 5 µM; 96,000 compounds, 21% hits; AID 778;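 active means CYP2C19 inhibition above a set limit at 5 µM in the primary screen, cut at about 50% in these data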
CYP2C9 inh = human CYP2C9 inhibition; CYP2C9 Supersomes, luciferin-H conversion, luminescence; AID 777; 96,000 compounds, 20% hits; inhibition, % at 5 µM; P11712;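 active means blocking of liver enzyme CYP2C9 beyond about 50% at 5 µM, limit read from the data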
Target sequence (P11712 whole entry, looked up): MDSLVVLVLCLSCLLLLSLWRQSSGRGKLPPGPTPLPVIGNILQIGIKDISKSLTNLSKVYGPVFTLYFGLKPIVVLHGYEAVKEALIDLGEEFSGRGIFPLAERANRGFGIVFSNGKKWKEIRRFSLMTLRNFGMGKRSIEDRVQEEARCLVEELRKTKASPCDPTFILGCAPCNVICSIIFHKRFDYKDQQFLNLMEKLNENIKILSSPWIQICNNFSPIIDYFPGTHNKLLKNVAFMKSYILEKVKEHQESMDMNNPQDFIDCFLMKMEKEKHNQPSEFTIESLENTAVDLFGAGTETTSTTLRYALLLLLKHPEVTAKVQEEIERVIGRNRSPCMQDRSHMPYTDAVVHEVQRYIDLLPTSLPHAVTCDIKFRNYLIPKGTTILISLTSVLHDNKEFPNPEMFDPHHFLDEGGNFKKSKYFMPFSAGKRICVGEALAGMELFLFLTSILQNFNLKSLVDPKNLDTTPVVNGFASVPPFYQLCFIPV
CYP2C9 activ = activators of human CYP2C9; activation factor at 5 µM; P11712; 96,000 compounds, 1.4% hits; AID 1024; recombinant CYP2C9, luciferin-H conversion, luminescence; active compounds read high; factor 1 = untreated enzyme, 0 = blocked;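 active means activation factor of 2 or more for CYP2C9 at a 5 µM dose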
CYP2C19 activ = increases human CYP2C19 enzyme activity; P33261; recombinant CYP2C19, luciferin-H EGE luminescence; active compounds read high; 0 = fully inhibited enzyme, 1 = untreated enzyme; activation factor at 5 µM; 96,000 tested, under 10 active;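 active means activation factor of at least 2 at 5 µM in the primary screen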
Large screens that a line does not name were inactive. Hits are enriched below; roughly 22% of the tested compounds scored in any of these assays.

CCC1=Nc2cc(C(=O)NCCCOC(C)C)ccc2Sc2ccccc21	CYP2C19 inhib 72, CYP2C9 inh 60
CCc1ccccc1NC(=O)c1ccc(Cn2cc([N+](=O)[O-])cn2)cc1	none (no result: CYP2C19 inhib, CYP2C9 inh, CYP2C9 activ, CYP2C19 activ)
CCC(C)S(=O)(=O)c1snnc1C (configuration not stated)	none
CC12CN3CC(C)(CN(C1)C3c1cc(Br)ccc1O)C2=O (configuration not stated)	CYP2C19 inhib 52
Cc1ccc(S(=O)(=O)Nc2cccc(C(=O)Nc3cc(C)ccn3)c2)cc1	none
CCC1=NN(C(=O)CCc2ccccc2)C(O)(C(F)(F)F)C1 (configuration not stated)	CYP2C19 inhib 67.0
COc1ccc(OC)c(CN2C(=O)c3ccccc3C2C(=O)NCc2cccnc2)c1 (configuration not stated)	CYP2C19 inhib 56.8, CYP2C9 inh 51.3
Cc1cc(NC(=O)CSc2nnc(-c3ccoc3C)n2N)no1	none
CC(C)OCCCn1c(=S)[nH]c2cc3c(cc2c1=O)OCO3	none
Cc1ccc(OCCNC(=O)/C=C/c2ccccc2)cc1C	none (no result: CYP2C19 inhib, CYP2C9 inh, CYP2C9 activ, CYP2C19 activ)
Cc1cc(C)nc(SCC(=O)Nc2ccc(Br)cn2)n1	Measles CPE 18, CYP2C19 inhib 81
c1ccc(-c2ccc(OCCOCCn3cncn3)cc2)cc1	CYP2C19 inhib 95, CYP2C9 inh 67
O=C(NC1CCCCC1)C(c1ccco1)N(Cc1cccnc1)C(=O)C1COc2ccccc2O1 (configuration not stated)	CYP2C19 inhib 84, CYP2C9 inh 76
COc1ccc(-c2nnc3sc(COc4ccc(C)cc4)nn23)cc1	none
CCOc1cccc(/C=N/Nc2ccc(S(=O)(=O)N(CC)CC)cn2)c1O	none (no result: CYP2C19 inhib, CYP2C9 inh, CYP2C9 activ, CYP2C19 activ)
O=C(Nc1ccccc1)N(Cc1cccs1)C1CCCC1	CYP2C19 inhib 51, CYP2C9 inh 85
Cc1ccc(S(=O)(=O)Nc2ccc(Cl)cc2)cc1NC(=O)c1cc2c(s1)CCCC2	none (no result: CYP2C19 inhib, CYP2C9 inh, CYP2C9 activ, CYP2C19 activ)
CCC(C)c1cc(S(=O)(=O)N2CCOCC2)ccc1OC (configuration not stated)	CYP2C19 inhib 69
COc1cccc(N2CC(C(=O)Nc3ccc(C(=O)OC(C)C)cc3)CC2=O)c1 (configuration not stated)	CYP2C19 inhib 51, CYP2C9 inh 71
CCOC(=O)c1c(NC(=O)CSc2nc3ccccc3s2)sc(C)c1C	CYP2C9 inh 65
CN(C)C(=O)CSc1nnc(CCCCCNC(=O)OC(C)(C)C)o1	none
CCOC(=O)c1nnn(-c2nonc2N)c1-c1ccccc1	CYP2C19 inhib 72
O=[N+]([O-])c1cccc(-n2nnnc2CN2CCCCCC2)c1	Measles CPE 33, CYP2C19 inhib 94
Cc1ccc2oc(-c3cccc(NC(=O)c4cc(-n5cnnc5)ccc4Cl)c3)nc2c1	none (no result: CYP2C19 inhib, CYP2C9 inh, CYP2C9 activ, CYP2C19 activ)
CCOC(=O)c1c(-c2ccc(C)o2)csc1NC(=O)CN1CCN(CC)CC1	none
COc1ccc(OC)c(NC(=O)COC(=O)Cc2ccc(-c3ccccc3)cc2)c1	none (no result: CYP2C19 inhib, CYP2C9 inh, CYP2C9 activ, CYP2C19 activ)
CCOC(=O)Cc1csc(NC(NC(=O)OCC)(C(=O)OCC)C(F)(F)F)n1 (configuration not stated)	none (no result: CYP2C19 inhib, CYP2C9 inh, CYP2C9 activ, CYP2C19 activ)
COC(=O)/C(=C/Nc1cccc2ccccc12)[N+](=O)[O-]	CYP2C19 inhib 55
CC(C)(C)c1nc2c(C#N)c(-c3ccc(Cl)cc3)ccn2n1	CYP2C19 inhib 67, CYP2C9 inh 84
COc1ccc(C(=O)N2c3ccccc3CC2C)cc1OC (configuration not stated)	CYP2C19 inhib 66
CC(C)(C)OC(=O)NCCc1nnc(SCc2c(Cl)cccc2Cl)o1	CYP2C19 inhib 92, CYP2C9 inh 72
Nc1cc(N)nc(SCC(=O)NCC2CCCO2)n1 (configuration not stated)	Measles CPE 31
O=C(O)c1cc(-c2ccc3c(c2)OCO3)nc2ccccc12	none
COc1ccc(-c2nnc(SCC(N)=O)n2N)cc1	none
COc1ccccc1C(=O)Nc1ccc(S(=O)(=O)N2CCc3ccccc32)cc1	CYP2C19 inhib 73, CYP2C9 inh 89
COc1cc2c(cc1OC)CN(c1nc(CN3CCOCC3)nc3sc4c(c13)CCC(C)C4)CC2 (configuration not stated)	none (no result: CYP2C19 inhib, CYP2C9 inh, CYP2C9 activ, CYP2C19 activ)
Nc1c(S(=O)(=O)c2ccccc2)nnn1-c1ccccc1	none (no result: CYP2C19 inhib, CYP2C9 inh, CYP2C9 activ, CYP2C19 activ)
COC(=O)CSc1nnnn1-c1cccc2ccccc12	CYP2C9 activ 3.2
COC(=O)c1cc(OC)c(OC)cc1NC(=O)CC1CCCCC1	CYP2C9 inh 51
O=C(c1ccc(Br)cc1)N1CCCC1	none
CCSc1nc2c(cnn2-c2ccc(C)cc2)c(=O)[nH]1	none
O=C(Nc1ccc(S(=O)(=O)N2CCCCC2)cc1)c1ccncc1	CYP2C19 inhib 99, CYP2C9 inh 98 (no result: Measles CPE)
CCN(C1CCCCC1)S(=O)(=O)c1cc(C)ccc1OC	CYP2C19 inhib 86, CYP2C9 inh 94
Cc1ccc(N2C(=O)c3ccccc3NC2C(C)Cc2ccc3c(c2)OCO3)cc1 (configuration not stated)	none (no result: CYP2C19 inhib, CYP2C9 inh, CYP2C9 activ, CYP2C19 activ)
c1ccc(Cn2nnnc2C(c2cccnc2)N2CCN(C3CCCCC3)CC2)cc1 (configuration not stated)	none
COc1ccc(CN2C(=O)c3ccccc3C2C(=O)NCc2cccnc2)c(OC)c1 (configuration not stated)	Measles CPE 33.4
Cc1cc(C)cc(N(C(=O)c2ccc3c(c2)OCO3)C2C=CS(=O)(=O)C2)c1 (configuration not stated)	CYP2C19 inhib 54
Cc1ccc(O)c(C(=O)c2cnc3onc(-c4ccc(F)cc4)c3c2)c1	none (no result: CYP2C19 inhib, CYP2C9 inh, CYP2C9 activ, CYP2C19 activ)
O=C(Cc1ccccc1)N/N=C/c1ccc(-c2ccc([N+](=O)[O-])cc2)o1	none (no result: CYP2C19 inhib, CYP2C9 inh, CYP2C9 activ, CYP2C19 activ)
CCCc1nnc(NC(=O)CCC(=O)N2CCCCC2CC)s1 (configuration not stated)	none
Cn1cnnc1SCC(=O)n1c2ccccc2c2ccccc21	none
COc1ccc(S(=O)(=O)NCc2cccs2)cc1	CYP2C19 inhib 95
O=C1CCCCCC1C1(O)C(=O)Nc2ccc(Br)cc21 (configuration not stated)	CYP2C19 inhib 52
Nc1nnc(SCc2ccccc2F)n1-c1ccccc1	CYP2C19 inhib 75.2
COc1ccc(N2C(=O)C3CCCN3C2c2cccc(Br)c2)cc1 (configuration not stated)	CYP2C9 inh 52
CCC(C)C(NC(=O)C1CCC(C)CC1)C(=O)NC(CCSC)C(=O)OC (configuration not stated)	Measles CPE 23
c1ccc(NCC2OCc3ccccc3CO2)cc1	none (no result: CYP2C19 inhib, CYP2C9 inh, CYP2C9 activ, CYP2C19 activ)
CC(=O)OCC(OC(C)=O)C(OC(C)=O)C(OC(C)=O)C(=O)Nc1ccc(C)cc1 (configuration not stated)	none
CN(Cc1ccccc1)C(=O)COc1ccc(-c2nnco2)cc1	none (no result: CYP2C19 inhib, CYP2C9 inh, CYP2C9 activ, CYP2C19 activ)
O=C(CSc1c(Cl)cccc1Cl)N1CCC(c2nc3ccccc3s2)CC1	none
Cc1ccc(-c2nn(CC(N)=O)c(=O)c3ccccc23)cc1S(=O)(=O)N(C)C	CYP2C9 inh 59
O=C(Nc1nnc(-c2ccco2)o1)C1CCCCC1	none
CCC(c1nnnn1C1CCCC1)N1CCN(c2ccccc2F)CC1 (configuration not stated)	CYP2C9 inh 56
O=C(c1ccccc1)N1CCCCC(Sc2nnnn2-c2ccccc2)C1=O (configuration not stated)	none (no result: CYP2C19 inhib, CYP2C9 inh, CYP2C9 activ, CYP2C19 activ)
CCOC(=O)/C(=C\c1cn(C)c2ccccc12)[N+](=O)[O-]	none (no result: CYP2C19 inhib, CYP2C9 inh, CYP2C9 activ, CYP2C19 activ)
COc1cc(S(=O)(=O)NC2CCCCC2C)ccc1Cl (configuration not stated)	CYP2C19 inhib 97
